Sampled rows, rich in hits. Any-hit rate of the full collection: about 19%.
TDP1 cell CPT = qHTS for Inhibitors of human tyrosyl-DNA phosphodiesterase 1 (TDP1): qHTS in cells in presence of CPT; chicken DT40 Tdp1-/-;hTDP1 cells + 20 nM CPT, ATP luminescence, 48 h; Potency, µM (titrated, usually from 46.2 µM), inactives show at the top dose activity change, negative = growth inhibition, actives largely listed as inhibitors; 12% of 420,000 active; AID 686979, 2013; further: potency means the concentration at half of the fitted maximal effect; on the % scale 0 is the no-effect control and ±100 the full control effect; nearly all actives have a fitted effect of over 55% in size
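Cell growth measured by CellTiter-Glo luminescence after a minimum 48 h, 37 C compound exposure with 20 nM CPT in Tdp1-knockout DT40 cells stably expressing hTDP1, seeded 400/well; qHTS titration format.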
IL-1B inflam inh = qHTS for Inhibitors of Inflammasome Signaling: IL-1-beta AlphaLISA Primary Screen. THP-1 LPS/ATP IL-1B secretion, AlphaLISA, 16 h; stronger effect = lower value. 4.7% of 360,000 active. activity change, % at 57.5 µM. AID 743279, 2014; in the data active means activity change below about -50%; inconclusive means mostly about -30% to -49%; further: on the % scale 0 is the no-effect control and ±100 the full control effect
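Secreted IL-1B measured by AlphaLISA bead assay after 16 h compound exposure of THP-1 cells; compounds (final up to 57.5 uM) added 1 h before LPS (250 ng/mL) and ATP (1.25 mM) stimulation; lower signal means less secretion.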
TDP1 cell noCPT = qHTS for Inhibitors of human tyrosyl-DNA phosphodiesterase 1 (TDP1): qHTS in cells in absence of CPT. Potency, µM (highest dose often 46.2 µM), for inactives: at the highest dose activity change, negative = growth inhibition, usual class: inhibitors. DT40 Tdp1-/- hTDP1 cells, no CPT, ATP luminescence, 48 h. 15% of 420,000 active; further: potency means the concentration at half of the fitted maximal effect; on the % scale 0 is the no-effect control and ±100 the full control effect; nearly all actives have a fitted effect of over 55% in size
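Chicken DT40 Tdp1-/- cells stably complemented with human TDP1 were seeded at 400 cells/well with DMSO in place of 20 nM camptothecin. After compound pinning, cells grew at least 48 hr at 37 °C; viability read by CellTiter-Glo luminescence.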
HepG2 viability = qHTS for Inhibitors of TGF-b: Cytotox Counterscreen | AID 588856, 2011 | 0.76% of 410,000 active | Potency, µM (doses to about 46.1 µM), for inactives: at the top dose activity change, negative = cytotoxicity, actives largely listed as cytotoxic | HepG2 CAGA-GFP viability, ATP luminescence, 18 h; further: potency means the concentration at half of the fitted maximal effect
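CellTiter-Glo luminescence gave cytotoxicity after 18 hours at 37 degrees C. The cells were HepG2 CAGA-GFP in 1% FBS DMEM, stimulated with 500 pg/mL TGF-beta after compound addition. %Activity was normalised to no-cell wells (complete cell-killing) and DMSO (no toxicity), and curves were fitted and classified.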
ASM inhibitor = Inhibitors of Secretory Acid Sphingomyelinase (S-ASM): qHTS | placental ASM, HMU-PC fluorogenic substrate, 60 min | Potency, µM (top dose mostly 57.5 µM), inactives show at the top dose activity change, negative = inhibition, actives largely listed as inhibitors | 0.006% of 340,000 active | Sphingomyelin phosphodiesterase (Homo sapiens), P17405 | AID 504937, 2011; further: potency means the concentration at half of the fitted maximal effect
Target sequence (P17405 47-631 limits assumed): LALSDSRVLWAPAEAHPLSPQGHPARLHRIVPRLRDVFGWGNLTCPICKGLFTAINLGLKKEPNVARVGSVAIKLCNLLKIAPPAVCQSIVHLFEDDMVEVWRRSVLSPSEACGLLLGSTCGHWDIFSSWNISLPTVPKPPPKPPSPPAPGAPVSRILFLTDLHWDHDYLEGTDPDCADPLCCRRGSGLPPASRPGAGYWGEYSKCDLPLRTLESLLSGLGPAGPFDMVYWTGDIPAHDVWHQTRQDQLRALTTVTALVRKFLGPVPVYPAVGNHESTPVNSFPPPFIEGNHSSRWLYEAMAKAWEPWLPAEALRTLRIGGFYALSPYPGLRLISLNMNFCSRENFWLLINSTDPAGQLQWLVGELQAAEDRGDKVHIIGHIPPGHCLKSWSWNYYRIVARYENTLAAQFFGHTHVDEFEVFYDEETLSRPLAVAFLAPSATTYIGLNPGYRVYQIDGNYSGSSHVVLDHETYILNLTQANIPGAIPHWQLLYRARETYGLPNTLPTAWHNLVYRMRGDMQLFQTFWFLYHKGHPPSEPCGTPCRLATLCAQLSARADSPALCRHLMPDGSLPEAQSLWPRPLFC
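Human placenta-derived ASM enzyme was preincubated with compound for 10 minutes at room temperature, then given fluorogenic substrate HMU-PC0 (9 uM final) for 60 minutes at 37 °C; a pH 10 stop preceded fluorescence reading at Ex 386/Em 447 nm.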
TGFb SMAD3 inh = qHTS for Inhibitors of TGF-b | HepG2 CAGA-GFP TGF-b/SMAD3 reporter, GFP fluorescence, 18 h; TGF-beta stimulated, 500 pg/mL final | Potency, µM (highest dose often 46.1 µM), for the others: at the top dose activity, negative = inhibition, most hits filed as inhibitors | 1.2% of 410,000 active; further: potency means the concentration at half of the fitted maximal effect; on the % scale 0 is the no-effect control and ±100 the full control effect; nearly all actives have a fitted effect of over 65% in size
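Inhibition was scored as loss of TGF-beta-induced (500 pg/mL final, 18 hours, 37 degrees C) GFP in HEPG2 cells carrying a CAGA-GFP reporter, in DMEM with 1% FBS. Well GFP was summed per cell; Activity was normalised to unstimulated and stimulated DMSO wells, then concentration-response fitting.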
Numbers without * were called inactive. Unless noted, the call rests on the fitted dose curve; in most records, active means well fitted curve in the direction sought with a large enough effect; inconclusive means small, poorly fitted or top-dose-only effect, or another doubt; inactive means no such curve, though single readings can be large; an effect the other way counts as inactive or inconclusive.

How did COc1ccc(CNC(=O)C[C@H]2C(=O)N(Cc3ccc(OC)cc3)C[C@@H]2Cc2ccccc2)cc1 do in these assays?
TDP1 cell CPT: 20.6µM*; IL-1B inflam inh: 4.8; TDP1 cell noCPT: 8.91µM*; HepG2 viability: -16.7%; ASM inhibitor: -5.5%; TGFb SMAD3 inh: inconclusive

What do the screens show for `COc1ccc(C(CC(=O)Nc2cc(OC)c(OC)c(OC)c2)N2Cc3ccccc3C2=O)cc1` (stereo not given)?
TDP1 cell CPT: 23.1µM*; TDP1 cell noCPT: 23.1µM*; HepG2 viability: -17.0%; TGFb SMAD3 inh: -1.2%

What do the screens show for `CC(=O)N1CCCc2cc(S(=O)(=O)N3CCCC(C(=O)N4CCN(c5cc(C)ccc5C)CC4)C3)ccc21` (stereo not given)?
TDP1 cell CPT: 6.51µM*; IL-1B inflam inh: -77.8*; TDP1 cell noCPT: 6.51µM*; HepG2 viability: -4.4%; ASM inhibitor: -1.1%; TGFb SMAD3 inh: 12.6µM*

Results for COc1ccc(N2C(=O)N(Cc3ccc(C)cc3)c3ccccc3S2(=O)=O)cc1 ?
TDP1 cell CPT: inconclusive; IL-1B inflam inh: 9.1; TDP1 cell noCPT: inconclusive; HepG2 viability: -14.5%; ASM inhibitor: 1.3%; TGFb SMAD3 inh: -3.0%

Results for COCCN1C(=O)COc2ccccc2C1C(=O)NC1CCCCC1 (stereo not given) ?
TDP1 cell CPT: -3.0%; IL-1B inflam inh: 28.0; TDP1 cell noCPT: -25.2%

How did C=Cc1ccc2c(c1)N(C)C(=C)S2 do in these assays?
TDP1 cell CPT: 16.4µM*; IL-1B inflam inh: -11.0; TDP1 cell noCPT: 23.1µM*; HepG2 viability: 8.8%; ASM inhibitor: 2.2%; TGFb SMAD3 inh: 1.2%

Results for NC(Cc1c[nH]c2ccccc12)C(=O)NCC(=O)O (stereo not given) ?
TDP1 cell CPT: -4.3%; TDP1 cell noCPT: 9.7%

What do the screens show for `O=C(Nc1ccc2nn(-c3ccccc3)nc2c1)c1ccc2c(c1)OCO2`?
TDP1 cell CPT: 16.4µM*; IL-1B inflam inh: -12.4; TDP1 cell noCPT: 20.6µM*; HepG2 viability: -47.2%; ASM inhibitor: 8.4%; TGFb SMAD3 inh: 0.0%

How did C#CCOCCOCCOCCNc1nc(N2CCN(C(=O)CCCCCCCCCCNC(=O)[C@@H](CCSC)n3cc(CCO)nn3)CC2)nc(N2CCN(C(=O)CCCCCCCCCCNC(=O)[C@H](CCC(=O)O)n3cc(CCCCCN)nn3)CC2)n1 do in these assays?
TDP1 cell CPT: -16.3%; IL-1B inflam inh: -52.8*; TDP1 cell noCPT: -6.3%; HepG2 viability: -0.5%; ASM inhibitor: -13.8%; TGFb SMAD3 inh: inconclusive

How did CN(CCOc1ccc(Cl)cc1)C(=O)c1cccc(S(=O)(=O)N2CCN(c3ccc(F)cc3)CC2)c1 do in these assays?
TDP1 cell CPT: 7.31µM*; IL-1B inflam inh: -3.2; TDP1 cell noCPT: 5.17µM*; HepG2 viability: -2.6%; ASM inhibitor: -8.5%; TGFb SMAD3 inh: inconclusive

How did Cc1[nH]c2ccccc2c1C(c1ccccn1)N1CCC(C)CC1 (stereo not given) do in these assays?
TDP1 cell CPT: 20.6µM*; IL-1B inflam inh: -106.6*; TDP1 cell noCPT: 20.6µM*; HepG2 viability: -4.7%; ASM inhibitor: 0.7%; TGFb SMAD3 inh: -14.6%

How did Cc1ccccc1CN(C)C(=O)COC(=O)CSc1ccc([N+](=O)[O-])cc1 do in these assays?
TDP1 cell CPT: 6.5%; IL-1B inflam inh: 7.0; TDP1 cell noCPT: -8.6%; HepG2 viability: 0.7%; ASM inhibitor: -0.8%; TGFb SMAD3 inh: 27.7%

Screening data (PubChem)
